Measured values from PubChem BioAssay (NCI).
This is part of a sample that, as a whole, favours compounds with a hit. Of some 79,000 tested, about 15% had one in any assay. The source made the active and inactive calls. No stated cut-off is given here; in the data, active means growth inhibition above about 70%; inactive means the rest.

Assays:
[1] = NCI Yeast Anticancer Drug Screen. Data for the mec2-1 strain (AID 157); details: S. cerevisiae mec2-1 strain, stronger effect = higher value
How it was run: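 mec2-1 yeast strain, carrying an alteration in DNA damage repair or cell cycle control, was exposed to compounds; growth inhibition was measured relative to vehicle-treated controls.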

[2] = NCI Yeast Anticancer Drug Screen. Data for the rad14 strain (AID 159);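 further: 0% = growth of vehicle-treated control cultures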; details: S. cerevisiae rad14 strain growth inhibition, stronger effect = higher value
How it was run: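 Readout: yeast growth inhibition, referenced to vehicle-only cultures. Strain bears a defined alteration in DNA damage repair.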

[3] = NCI Yeast Anticancer Drug Screen. Data for the sgs1 mgt1 strain (AID 161);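 further: 0% = growth of cultures given vehicle only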; details: S. cerevisiae sgs1 mgt1 strain, stronger effect = higher value
How it was run: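 Yeast cells carrying a defined DNA-repair defect were exposed to test compounds. Growth inhibition was measured relative to vehicle-treated controls.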

[4] = NCI Yeast Anticancer Drug Screen. Data for the CLN2oe strain (AID 163);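 further: 0% = growth of vehicle-only control cultures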; details: S. cerevisiae CLN2oe strain, stronger effect = higher value
How it was run: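 Yeast cells carrying a defined cell-cycle control alteration were exposed to test compounds. Growth inhibition was scored against vehicle-treated control cultures.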

[5] = NCI Yeast Anticancer Drug Screen. Data for the cln2 rad14 strain (AID 165);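 further: 0% = growth equal to vehicle treated cultures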; details: S. cerevisiae cln2 rad14 strain, stronger effect = higher value
How it was run: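 Yeast carrying cln2 and rad14 alterations (cell cycle control and DNA damage repair) were exposed to compounds. Growth inhibition was measured against vehicle-treated controls.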

[6] = NCI Yeast Anticancer Drug Screen. Data for the bub3 strain (AID 167); details: S. cerevisiae bub3 mutant strain, stronger effect = higher value
How it was run: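 Part of a panel of yeast mutants defective in DNA damage repair or cell cycle regulation. Each strain is grown with compound, and inhibition is calculated relative to solvent-treated cultures.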

[7] = NCI Yeast Anticancer Drug Screen. Data for the wt2 strain (AID 169);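 further: 0% = growth of vehicle-treated yeast cultures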; details: S. cerevisiae wt2 strain growth inhibition, stronger effect = higher value
How it was run: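 Yeast cells were exposed to test compounds, and growth inhibition was measured relative to vehicle-treated controls.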

[8] = NCI Yeast Anticancer Drug Screen. Data for the mlh1 strain (AID 171);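 further: 0% = growth of vehicle-treated control cultures of the same strain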; details: S. cerevisiae mlh1 strain growth inhibition, stronger effect = higher value
How it was run: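 Yeast carrying a defined genetic alteration in DNA damage repair or cell cycle control were exposed to test compounds. Growth inhibition was measured relative to vehicle-treated controls.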

[9] = NCI Yeast Anticancer Drug Screen. Data for the sgs1 strain (AID 173);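 further: 0% = growth of vehicle-only control cultures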; details: S. cerevisiae sgs1 mutant, stronger effect = higher value
How it was run: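 Yeast mutant strains carrying defined defects in DNA damage repair or cell cycle control were exposed to test compounds. Growth inhibition was scored against vehicle-treated controls.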

[10] = NCI Yeast Anticancer Drug Screen. Data for the mlh1 rad18 strain (AID 175); details: S. cerevisiae mlh1 rad18 strain growth inhibition, stronger effect = higher value
How it was run: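 Growth inhibition of the yeast strain was measured after compound exposure and expressed relative to vehicle-treated controls. The strain carries defined defects in DNA damage repair.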

[11] = NCI Yeast Anticancer Drug Screen. Data for the rad18 strain (AID 177); details: S. cerevisiae rad18 mutant growth inhibition, stronger effect = higher value
How it was run: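 Yeast carrying a defined DNA damage repair alteration were exposed to compounds. Growth inhibition was expressed relative to vehicle-treated controls.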

[12] = NCI Yeast Anticancer Drug Screen. Data for the rad52 strain (AID 147);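 further: 0% = growth of vehicle-treated control cultures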; details: S. cerevisiae rad52 mutant growth inhibition, stronger effect = higher value
How it was run: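 Yeast strain carrying a DNA damage repair alteration was exposed to test compounds. Growth inhibition was measured relative to vehicle-treated controls.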

[13] = NCI Yeast Anticancer Drug Screen. Data for the rad50EPP+ strain (AID 151);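 further: 0% = growth of vehicle-treated control cultures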; details: S. cerevisiae rad50 mutant strain, stronger effect = higher value
How it was run: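 Yeast strain carrying rad50 alteration (rad50EPP+) exposed to compounds; growth inhibition measured relative to vehicle-treated controls.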

[14] = NCI Yeast Anticancer Drug Screen. Data for the mgt1 strain (AID 153); details: S. cerevisiae mgt1 mutant growth inhibition, stronger effect = higher value
How it was run: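 Yeast mgt1 strain (DNA repair/cell-cycle alteration panel) exposed to compounds; growth inhibition measured relative to vehicle-treated controls.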

[15] = NCI Yeast Anticancer Drug Screen. Data for the rad50 strain (AID 155);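 further: 0% = growth of vehicle-only cultures of the same strain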; details: S. cerevisiae rad50 strain growth inhibition, stronger effect = higher value
How it was run: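 Cells are treated with compound, grown, and their growth is then scored against vehicle-only cultures of the same repair-deficient yeast strain.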

[16] = at 5.0 µM (retest, dose inferred, filed as 0.5)
[17] = at 50.0 µM (retest, dose inferred, filed as 5.0)

Measured: growth inhibition

CCOP(=O)(OCC)/C(C#N)=C/c1ccc(-c2ccc(F)cc2F)o1
inactive: [1]; at 100.0 µM -1% | [2]; at 1.2 µM -1% | [2]; at 3.7 µM -1% | [2]; at 11.0 µM -2% | [2]; at 33.0 µM -3% | [2]; at 100.0 µM 1% | [3]; [16] 35% | [3]; at 50.0 µM 63.1% | [4]; at 1.2 µM -1% | [4]; at 3.7 µM 1% | [4]; at 11.0 µM -6% | [4]; at 33.0 µM -7% | [4]; at 100.0 µM -1% | [5]; [16] 16% | [5]; at 50.0 µM 60.6% | [6]; at 1.2 µM -7% | [6]; at 3.7 µM -1% | [6]; [16] 26% | [6]; at 11.0 µM 4% | [6]; at 33.0 µM -3% | [6]; at 100.0 µM -2% | [7]; at 1.2 µM -2% | [7]; at 3.7 µM 0% | [7]; at 11.0 µM -1% | [7]; at 33.0 µM 1% | [7]; at 100.0 µM 1% | [8]; at 1.2 µM -1% | [8]; at 3.7 µM -7% | [8]; at 11.0 µM 3% | [8]; at 33.0 µM 0% | [8]; at 100.0 µM -1% | [9]; at 1.2 µM -2% | [9]; at 3.7 µM -4% | [9]; at 11.0 µM -3% | [9]; at 33.0 µM -4% | [9]; at 100.0 µM -1% | [10]; [16] 60% | [10]; at 50.0 µM 41.4% | [11]; at 1.2 µM -3% | [11]; at 3.7 µM -2% | [11]; at 11.0 µM -2% | [11]; at 33.0 µM -19% | [11]; at 100.0 µM 2%
active: [3]; [17] 99% | [5]; [17] 99% | [6]; [17] 99% | [6]; at 50.0 µM 74.8% | [10]; [17] 99%

O=C1C=CC(=Nc2cccc3c2-c2ccccc2C3=O)O1
inactive: [12]; at 1.2 µM 3% | [12]; at 3.7 µM 16% | [12]; at 11.0 µM 67% | [13]; at 1.2 µM 4% | [13]; at 3.7 µM 24% | [13]; at 11.0 µM 61% | [14]; at 1.2 µM 1% | [14]; at 3.7 µM 17% | [15]; at 1.2 µM 3% | [15]; at 3.7 µM 19% | [15]; [16] 26% | [1]; at 1.2 µM 6% | [1]; at 3.7 µM 23% | [1]; [16] 36% | [2]; at 1.2 µM 5% | [2]; at 3.7 µM 18% | [3]; [16] 36% | [4]; at 1.2 µM -3% | [4]; at 3.7 µM 5% | [4]; at 11.0 µM 60% | [5]; [16] 14% | [6]; at 1.2 µM -7% | [6]; at 3.7 µM 0% | [6]; [16] 14% | [7]; at 1.2 µM -3% | [7]; at 3.7 µM 12% | [9]; at 1.2 µM 7% | [9]; at 3.7 µM 25% | [10]; [16] 28% | [11]; at 1.2 µM 8% | [11]; at 3.7 µM 23%
active: [12]; at 33.0 µM 97% | [12]; at 100.0 µM 98% | [13]; at 33.0 µM 89% | [13]; at 100.0 µM 97% | [14]; at 11.0 µM 71% | [14]; at 33.0 µM 99% | [14]; at 100.0 µM 99% | [15]; at 11.0 µM 79% | [15]; at 33.0 µM 98% | [15]; [17] 99% | [15]; at 50.0 µM 99.5% | [15]; at 100.0 µM 97% | [1]; at 11.0 µM 75% | [1]; at 33.0 µM 99% | [1]; [17] 99% | [1]; at 50.0 µM 99.5% | [1]; at 100.0 µM 99% | [2]; at 11.0 µM 94% | [2]; at 33.0 µM 99% | [2]; at 100.0 µM 98% | [3]; [17] 99% | [3]; at 50.0 µM 99.6% | [4]; at 33.0 µM 99% | [4]; at 100.0 µM 98% | [5]; [17] 99% | [5]; at 50.0 µM 98.7% | [6]; at 11.0 µM 72% | [6]; at 33.0 µM 97% | [6]; [17] 99% | [6]; at 50.0 µM 99.7% | [6]; at 100.0 µM 98% | [7]; at 11.0 µM 79% | [7]; at 33.0 µM 99% | [7]; at 100.0 µM 99% | [9]; at 11.0 µM 83% | [9]; at 33.0 µM 99% | [9]; at 100.0 µM 99% | [10]; [17] 99% | [10]; at 50.0 µM 85% | [11]; at 11.0 µM 83% | [11]; at 33.0 µM 99% | [11]; at 100.0 µM 98%
